The list is not random: actives were taken first. Their share in the collection is about 12%.
UCHL1 inh = inhibitors of human UCHL1 deubiquitinase; inhibition, % at 20 µM; AID 1645859, 2021; purified UCHL1, Ub-rhodamine cleavage fluorescence; Ubiquitin carboxyl-terminal hydrolase isozyme L1 (Homo sapiens), P09936; hit rate 0.2% among 47,000
Target sequence (P09936 whole entry, looked up): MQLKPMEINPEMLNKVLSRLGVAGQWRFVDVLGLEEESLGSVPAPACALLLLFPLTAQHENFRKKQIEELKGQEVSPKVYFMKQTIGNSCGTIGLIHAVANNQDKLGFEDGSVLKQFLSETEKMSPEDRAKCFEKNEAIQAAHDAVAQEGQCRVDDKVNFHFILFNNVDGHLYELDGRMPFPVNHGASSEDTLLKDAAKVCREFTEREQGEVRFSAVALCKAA
USP8 block = inhibitors of human USP8 deubiquitinase. Ubiquitin carboxyl-terminal hydrolase 8 (Homo sapiens), P40818. purified USP8, Ub-rhodamine cleavage fluorescence, 30 min. inhibition, % at 20 µM. hit rate 4.2% among 47,000. AID 1645853, 2021
USP7 inh = inhibitors of human USP7 deubiquitinase. purified USP7, Ub-rhodamine cleavage fluorescence. inhibition, % at 20 µM. hit rate 0.3% among 47,000. AID 1645854, 2021
USP10 inh = inhibitors of human USP10 deubiquitinase | Ubiquitin carboxyl-terminal hydrolase 10 (Homo sapiens), Q14694 | hit rate 1.1% among 47,000 | inhibition, % at 20 µM | AID 1645856, 2021 | purified USP10, Ub-rhodamine fluorescence, 60 min
USP30 block = inhibitors of human USP30 deubiquitinase | Ubiquitin carboxyl-terminal hydrolase 30 (Homo sapiens), Q70CQ3 | purified USP30, Ub-rhodamine cleavage fluorescence | inhibition, % at 25 µM | hit rate 5.3% among 47,000 | AID 1645860, 2021
USP17 inh = inhibitors of human USP17 deubiquitinase; AID 1645855, 2021; hit rate 6.5% among 47,000; purified USP17, Ub-rhodamine cleavage fluorescence, 3 h; inhibition, % at 50 µM
Each line names hits and unclear results; the compound was inactive in the other large screens. Cut-off read from the data, not from the text of the source: active = inhibition above about 30%; inactive = the rest.

Cc1ccc(S(=O)(=O)Nc2ccccc2SCCS(=O)(=O)c2ccc(Cl)cc2)cc1	USP30 block 51
O=C1Cc2cc(S(=O)(=O)N3CCC([C@@H]4NC(=O)N[C@H]5OCCC[C@H]54)CC3)ccc2N1	USP8 block 43
CCOC(=O)c1[nH]c(C)c(CN(Cc2ccco2)C(=O)C2CCCCC2)c1C	none
CC1CCCCN1S(=O)(=O)c1ccc(C(=O)Nc2ccc(S(N)(=O)=O)cc2)cc1 (centres undefined)	USP30 block 71, USP17 inh 56
CCN1CCN(c2nc(Nc3ccc(C)cc3C)c3nccnc3n2)CC1	none
COc1ccc(C(=O)Nc2ccc(-c3nc4ccccc4[nH]3)cc2)cc1S(=O)(=O)N1CCOCC1	USP30 block 50, USP17 inh 51
CN(C)c1ccc(NC(=O)CSc2nnc(-c3ccc(S(=O)(=O)N4CCOCC4)cc3)n2C)cc1	USP30 block 45
Cc1ccc(C2CC(c3ccccc3)n3ncnc3N2C(=O)c2ccccc2)cc1 (centres undefined)	none
Cn1cc(C(=O)Nc2cccnc2)c2nn(-c3ccccc3)c(=O)c-2c1	USP8 block 31
CN1[C@H]2CCN(C(=O)c3cnccn3)CC[C@@H]2Oc2ccccc2S1(=O)=O	none
Cc1ccc(-c2nc(C)sc2CC(=O)Nc2ccc(S(=O)(=O)Nc3ncccn3)cc2)cc1	none
Cc1ccc(-c2onc3ccc(C(=O)NC4CCN(Cc5ccccc5)CC4)cc23)cc1	none
Cc1cnnn1-c1ccc(C(=O)Nc2ccccc2F)cc1	USP30 block 34
Cc1c(C#N)c(NC(=O)c2ccc(Cl)cc2)n(Cc2cccs2)c1C	none
O=C(Cn1c(=O)ccn(Cc2ccc(F)cc2)c1=O)Nc1ccc(F)cc1	none
Cc1ccccc1NC(=O)Cn1cccc(-c2nc(-c3ccc(F)cc3)no2)c1=O	none
Cc1cc(C)cc(C(=O)NCc2nc(C(=O)N3CCC(C)CC3)c(C)o2)c1	none
CC1=C(c2ccccc2)S(=O)(=O)N(CC(=O)Nc2cccc(Cl)c2)C1=O	USP30 block 35, USP17 inh 30
Cc1ccccc1S(=O)(=O)N1CCC(n2cnc3c(C)cccc3c2=O)CC1	none
COc1ccccc1NC(=O)Cn1cc(C(=O)c2ccc(C)cc2)c(=O)c2ccccc21	USP17 inh 62
Cc1cc(C)c(C(=O)N2CCCC(C(=O)NCc3ccccc3F)C2)[nH]1 (centres undefined)	none
COc1ccc(CNc2ncnc3c2[nH]c2ccc(Cl)cc23)cc1	none
Cc1c(C)n(-c2ccc(Br)cn2)c2ncn(Cc3ccccc3)c(=N)c12	USP8 block 43.8
COc1ccc(CNC(=O)c2[nH]c3ccc(OC)cc3c2N2CCCC2=O)c(OC)c1	none
Nc1ncnc(N2CC(=O)N(CCc3ccccc3)C(=O)C2)c1[N+](=O)[O-]	none
O=C(c1ccc(F)cc1)[C@@H]1C2(C(=O)c3ccccc3C2=O)N2CCC[C@H]2[C@@]12C(=O)Nc1ccccc12	none
COc1ccccc1CNC(=O)C1c2ccccc2C(=O)N1c1ccc(F)cc1 (centres undefined)	none
O=C(Nc1ccc(NS(=O)(=O)c2ccc3c4c(cccc24)CC3)cc1)c1ccccc1	USP8 block 43, USP17 inh 50
O=C(NC1CCCCCC1)c1cccc(S(=O)(=O)Nc2cc(C(F)(F)F)ccc2Cl)c1	USP10 inh 52.5, USP30 block 30.6, USP17 inh 33.4
Cn1cnnc1Sc1ncnc(N)c1[N+](=O)[O-]	USP30 block 34
CCn1nnc2c(NCc3ccc(C)cc3)ncnc21	none
Cc1c(C(=O)OCC(=O)Nc2ccc3c(c2)OCO3)oc2ccc(Br)cc12	USP10 inh 34.8
O=C(CCc1ccc(S(=O)(=O)N2CCOCC2)cc1)OCC(=O)c1ccc(-c2ccccc2)cc1	USP8 block 31.4, USP10 inh 37.7, USP30 block 31.1
O=C(Cn1c(=O)n(Cc2ccc3c(c2)OCO3)c(=O)c2ncccc21)c1ccccc1	USP30 block 54
O=C(Nc1cccc2ccccc12)C1CCCN(S(=O)(=O)Cc2ccccc2)C1 (centres undefined)	USP8 block 32, USP17 inh 73
COc1ccc(C(C)NS(=O)(=O)c2c(C)[nH]c(=O)[nH]c2=O)cc1 (centres undefined)	none
O=C(O)c1cccc(S(=O)(=O)Nc2ccc(Cc3ccncc3)cc2)c1	none
CN(C)c1cccc(C(=O)Nc2cc(-c3cccnc3)no2)c1	USP17 inh 51
Cc1ccc(CNC(=O)Cn2c(=O)n(CCCC(=O)NCc3ccc(F)cc3)c(=O)c3ccccc32)cc1	USP8 block 43, USP10 inh 44, USP17 inh 33
O=C1Nc2cc(C(=O)N3CCC(N4CCCCC4)CC3)ccc2N2CCCCC12 (centres undefined)	none
O=C(O)CC(CC(=O)Nc1ccc(Oc2ccccc2)cc1)c1ccccc1 (centres undefined)	none
CN(C)c1ccc(NC(=O)COC(=O)C2(c3ccc(F)cc3)CCCC2)cc1	USP8 block 72 (no result: USP17 inh)
Cc1ccccc1NS(=O)(=O)c1cc(C(=O)N2CCCCC2)n(C)c1C	none
CCN1C[C@@]23CN(C(=O)c4cc(C)on4)C[C@@H](C[C@@H]2S1(=O)=O)O3	none
O=C(Cn1c(-c2nc(-c3ccccc3)no2)cccc1=O)Nc1ccccc1	USP17 inh 34
Cc1cc(S(=O)(=O)N2CCCN(S(=O)(=O)c3ccc(Cl)c(C)c3)CC2)ccc1Cl	none
CCOc1ccc(NC(=O)CSc2nnc(Cc3cccc4ccccc34)n2C)cc1	USP30 block 46, USP17 inh 65
CC(C)[C@H]1CC[C@@]2(CO2)[C@H]2C(=O)OCC(C(=O)O)=C[C@H]12	USP30 block 64, USP17 inh 73
N#Cc1c(-c2ccccc2)nc(N2CCCC2)nc1N1CCCC1	none
CC1(C)O[C@@](C)([C@H]2CC3(CCN(C(=O)c4ccccn4)CC3)CO2)CC[C@@H]1O	none
CCOc1cccc2nnc(NC(=O)Nc3ccccc3CC)n12	USP30 block 54, USP17 inh 56
O=c1[nH]c(=O)n(Cc2ccco2)c2c1CN(Cc1ccccc1)CN2	none
O=C(Cn1cnc(-c2noc(-c3ccc(F)cc3)n2)c1)Nc1ccccc1F	USP8 block 67
Cc1ccc(S(=O)(=O)c2cnc3ccc(F)cc3c2N2CCCCCC2)cc1	USP8 block 33.2
Cc1nc(C2CN(Cc3nc4ccccc4n3C)CCO2)cc(=O)[nH]1 (centres undefined)	USP8 block 31
CCn1c(C(=O)O)c(CNCc2ccc3c(c2)OCO3)c2ccccc21	none
Cc1ccc(C2c3c(-c4ccccc4O)n[nH]c3C(=O)N2Cc2ccco2)cc1 (centres undefined)	USP8 block 58, USP30 block 46, USP17 inh 44
CN(CCc1noc(-c2ccccc2Cl)n1)C(=O)c1ccc(C#N)cc1	USP30 block 31

Screening results from PubChem BioAssay.
